# Measurements as given in PubChem BioAssay (NCI).
# About 83,000 compounds went through this panel and 20% of them were active in at least one assay; those are over-represented in the sample as a whole.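 How to read the values: 0–100, growth inhibition (40 = 60% inhibited); 0, no net growth; -100 to 0, cell death (-40 = 40% of starting cells died; -100 = all dead).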 A number with no mark means an inactive call. The source made the active and inactive calls. The calls were made as follows: active = growth percent below 10; inactive = the rest.
# How the values were obtained:
# Test in all cases: NCI-60 one-dose screen, 48 h (100 = growth as untreated, 0 = no growth, -100 = all killed)
# HOP-92 NSCLC = conditions: 10 µM unless noted
# NCI-H522 lung = conditions: 10 µM unless noted
# COLO 205 colon = conditions: 10 µM
# HT29 colon = conditions: 10 µM unless noted
# SNB-75 CNS = conditions: 10 µM unless noted
# SNB-19 CNS = conditions: 10 µM unless noted
# EKVX NSCLC = conditions: 10 µM unless noted
# TK-10 renal = conditions: 10 µM unless noted
# CAKI-1 renal = conditions: 10 µM unless noted
# RPMI-8226 leukemia = conditions: 10 µM unless noted
# OVCAR-8 ovarian = conditions: 10 µM unless noted
# SK-OV-3 ovarian = conditions: 10 µM unless noted
# T-47D breast = conditions: 10 µM unless noted
# A549/ATCC NSCLC = conditions: 10 µM unless noted
# MOLT-4 leukemia = conditions: 10 µM
# OVCAR-5 ovarian = conditions: 10 µM unless noted
# MDA-MB-435 melanoma = conditions: 10 µM unless noted
# UO-31 renal = conditions: 10 µM unless noted
# ACHN renal = conditions: 10 µM unless noted
Compound,growth (HOP-92 NSCLC),growth (NCI-H522 lung),growth (COLO 205 colon),growth (HT29 colon),growth (SNB-75 CNS),growth (SNB-19 CNS),growth (EKVX NSCLC),growth (TK-10 renal),growth (CAKI-1 renal),growth (RPMI-8226 leukemia),growth (OVCAR-8 ovarian),growth (SK-OV-3 ovarian),growth (T-47D breast),growth (A549/ATCC NSCLC),growth (MOLT-4 leukemia),growth (OVCAR-5 ovarian),growth (MDA-MB-435 melanoma),growth (UO-31 renal),growth (ACHN renal)
O=C(CCCN1CCC2(CC1)C(=O)NCN2c1ccc(F)cc1)c1ccc(F)cc1,102%,87.5%,124%,111%,92.4%,95.6%,135%,102%,121%,101%,97.8%,98.4%,102%,–,–,–,–,–,–
O=C(c1cccs1)C1NO[N+]([O-])=C1c1cccs1 (centres undefined),-35.9% (active),-92.1% (active),6.64% (active),–,–,103%,102%,-46.8% (active),-62.9% (active),14.1%,24.5%,118%,26.3%,86.9%,38.5%,114%,72.9%,–,–
O=C(O)c1[nH]c(=O)[nH]c(=O)c1F,106%,88.9%,–,106%,99%,91.4%,121%,–,66.8%,73.7%,81.7%,–,104%,90.1%,49.7%,104%,74.7%,65.9%,–
[Cl][Hg][n]1cnc2c(Cl)c(Cl)c(Cl)cc21,116%,50.2%,–,81.2%,–,102%,81.7%,108%,103%,98.9%,–,113%,72.2%,–,107%,132%,107%,86.4%,97.9%
CCC(/C=C(C)/C=C/C(=O)c1c(O)c(-c2ccc(O)cc2)c[nH]c1=O)CO (centres undefined),26.2%,–,124%,107%,91.3%,90.6%,89.2%,130%,81.8%,–,92.4%,–,92.6%,90.2%,31.5%,134%,–,67.9%,104%
C/C(=C\c1cc(C(F)(F)F)n(-c2ccc(N)cc2)n1)[C@@H]1C[C@@H]2O[C@]2(C)CCC[C@H](C)[C@H](O)[C@@H](C)C(=O)C(C)(C)[C@@H](O)CC(=O)O1,37.9%,–,-45% (active),–,-16.2% (active),21.1%,31.8%,–,25.3%,3.83% (active),0.138% (active),2.26% (active),12.8%,1.71% (active),4.35% (active),14.7%,-22.6% (active),26.6%,31.9%
COc1cc(C2(C#N)CCN(C)CC2)cc(OC)c1OC,100%,–,107%,–,84.9%,–,112%,108%,79.1%,106%,101%,105%,98.1%,–,83.3%,–,103%,79.8%,98.5%
CNc1ccc(C(=O)CC(O)CCC(C)C2OC(=O)CC(O)CC(=O)CC(O)CC(O)CC(O)CC(O)CC3(O)CC(O)C(C(=O)OC)C(CC(O[C@@H]4O[C@H](C)[C@@H](O)[C@H](N)[C@@H]4O)/C=C/C=C/C=C/C=C/C=C/C=C/C=C/C2C)O3)cc1 (some centres undefined),–,-13.2% (active),2.91% (active),-21.2% (active),42.6%,41.8%,-9.97% (active),-47.6% (active),2.61% (active),18.3%,-22.3% (active),2.49% (active),-2.05% (active),-65% (active),-13.8% (active),–,-1.58% (active),-58.6% (active),–
[O]=[Sn]([CH]1CCCCC1)[CH]1CCCCC1,–,-72.6% (active),-89.9% (active),-52.8% (active),-99.9% (active),-84.4% (active),-24.3% (active),-93.8% (active),-93.5% (active),–,-66.2% (active),–,-86.7% (active),-83.3% (active),6.59% (active),-97.1% (active),-88.4% (active),–,-99.3% (active)
